In PubChem BioAssay (NCATS) one finds Potency and outcome data, which are given here for 21 molecules.

The nature of test [1]: Cell Viability - LYMP1-002 - Assay at 16 hr (AID 948). Further: potency means the concentration at half of the fitted maximal effect. The procedure, abridged:
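Seed 2500 LYMP1-002 cells per well in complete medium and hold 5 hr at 37 C. Add compound across a concentration series and incubate 16 hr at 37 C. Add CellTiter-Glo, wait 30 min at room temperature, read luminescence.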

Test [2] in a line: MultiTox-Fluor Cytotoxicity Assay - LYMP1-002 - Live Cells (AID 955).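 Further: cells exposed to compound for 16 hours.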 The procedure, abridged:
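Human lymphoblastoid LYMP1-002 cells, 2500/well, treated 16 h at 37 C in complete medium. Live-cell protease activity via GF-AFC fluorescence (Ex/Em 405/510) after 60 min reagent incubation; AC50 from Hill fits.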

The nature of test [3]: MultiTox-Fluor Cytotoxicity Assay - LYMP1-003 - Dead Cells (AID 961). Further: nearly all actives have a fitted effect of over 70% in size. Further: potency means the concentration at half of the fitted maximal effect. The essentials:
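Dead-cell protease release, detected as bis-AAF-R110 fluorescence at 485/520 nm, was measured in LYMP1-003 cells after 16 h compound treatment at 37 C. AC50 values came from Hill-modeled qHTS curves normalized to DMSO (0%) and 15 uM tetraoctylammonium bromide (100%).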

The nature of test [4]: MultiTox-Fluor Cytotoxicity Assay - LYMP1-003 - Live Cells (AID 962).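 Further: cells exposed to compound for 16 hours at 37 °C; cytotoxic hits lower the live-cell protease signal.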 The essentials: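 LYMP1-003 lymphoblastoid cells, 2500/well in complete medium, treated 16 h at 37 C; live-cell protease cleavage of GF-AFC read by fluorescence (Ex/Em 405/510) after 60 min reagent; AC50 from Hill fits of concentration-response.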
A short description of test [5]: Cell Viability - LYMP1-003 - Assay at 24 hr (AID 963). Further: potency means the concentration at half of the fitted maximal effect. The procedure, abridged: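 Human lymphoblastoid LYMP1-003 cells, 2500/well, treated 24 h at 37 C in complete medium. Viability read as intracellular ATP by CellTiter-Glo luminescence after 30 min at room temperature; AC50 from Hill-equation fits of qHTS concentration-response.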
Test [6] in a line: Cell Viability - LYMP1-003 - Assay at 40 hr (AID 964). Further: nearly all actives have a fitted effect of over 60% in size. Further: potency means the concentration at half of the fitted maximal effect. The procedure, abridged: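 LYMP1-003 human lymphoblastoid cells, 2500/well, preincubated 5 h at 37 C, then treated with compound for 40 h at 37 C. Intracellular ATP read by CellTiter-Glo luminescence after 30 min at room temperature; AC50 from Hill-equation fits.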
Test [7] can be described thus: Cell Viability - LYMP2-003 (AID 965).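 Further: cells exposed to compounds for 24 h before reading; nearly all actives have a fitted effect of over 50% in size.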 The essentials:
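Seed 2500 lymphoblastoid cells/well; incubate 5 hr, 37 C; add compounds; incubate 24 hr, 37 C; add CellTiter-Glo, 30 min RT; read luminescence. AC50 from Hill fit.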

Test [8] in a line: Cell Viability - LYMP2-004 (AID 966). Further: nearly all actives have a fitted effect of over 65% in size. The procedure, abridged: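 Lymphoblastoid LYMP2-004 cells, 2500 per well, were preincubated for 5 hr and then treated with compound for 24 h at 37 C in complete medium. Viability was read as cellular ATP by CellTiter-Glo luminescence, and AC50 values were taken from Hill fits to concentration-response data.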
The nature of test [9]: Cell Viability - LYMP2-005 (AID 967). Further: series mostly up to about 92 µM. The procedure, abridged: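 Acute cytotoxicity is scored as a concentration-dependent drop in intracellular ATP in human lymphoblastoid LYMP2-005 cells after 24 h compound treatment. ATP is quantified by luciferase luminescence, and AC50 is derived by Hill-equation modelling.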
The target of test [10] is Pyruvate kinase PKM (Homo sapiens) (UniProt P14618). The test can be described thus: qHTS Assay for Activators of Human Muscle Pyruvate Kinase (AID 954; active means well fitted curve in the direction sought with a large enough effect, not every such curve was filed as active). The essentials: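 Human PKM2 activity is measured as ATP generation, detected by luciferase-coupled luminescence. The enzyme (0.1 nM) acts on 0.5 mM PEP and 0.1 mM ADP for 1 h at ambient temperature; data are normalized to uninhibited and full-inhibition wells.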
(Quantitative high-throughput screening tests each substance at several concentrations.)

Records with an inconclusive call do not appear. The source made the active and inactive calls. Unless noted, the call rests on the fitted dose curve; in most records, active means well fitted curve in the direction sought with a large enough effect; inconclusive means small, poorly fitted or top-dose-only effect, or another doubt; inactive means no such curve, though single readings can be large; an effect the other way counts as inactive or inconclusive.

Sequence of Pyruvate kinase PKM (Homo sapiens) (P14618 whole entry, looked up): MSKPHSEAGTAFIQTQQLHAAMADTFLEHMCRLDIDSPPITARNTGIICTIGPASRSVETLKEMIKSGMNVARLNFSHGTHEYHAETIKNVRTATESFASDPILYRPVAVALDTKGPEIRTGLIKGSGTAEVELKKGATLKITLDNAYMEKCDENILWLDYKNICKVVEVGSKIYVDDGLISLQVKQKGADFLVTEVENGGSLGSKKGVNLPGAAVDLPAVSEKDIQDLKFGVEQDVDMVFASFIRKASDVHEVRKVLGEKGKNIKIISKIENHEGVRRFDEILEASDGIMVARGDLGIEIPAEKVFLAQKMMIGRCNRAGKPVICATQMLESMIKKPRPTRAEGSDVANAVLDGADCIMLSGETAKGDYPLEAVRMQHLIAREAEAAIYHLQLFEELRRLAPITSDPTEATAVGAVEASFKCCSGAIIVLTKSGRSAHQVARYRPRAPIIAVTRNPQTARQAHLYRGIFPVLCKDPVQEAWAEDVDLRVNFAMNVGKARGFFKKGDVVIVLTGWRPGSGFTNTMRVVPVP

In the case of `NCCNCCNCCNCCN`, the Potency entry in test [1], in test [3], in test [5] and in test [6] was “inactive” each time. Besides, the outcome in [2], in test [4], in test [7], in test [8] and in test [9] was inactive.

For `Cc1cc(N)c2ccccc2[n+]1CCCCCCCCCC[n+]1c(C)cc(N)c2ccccc21`, the outcome in test [10] was inactive.

Turning to `CCCCOC(=O)c1ccc(O)cc1`, the Potency entry in test [1], in test [3], in [5] and in [6] was “inactive” in each case. Further, the outcome in test [2], in [4], in [7], in test [8] and in [9] was inactive.

Consider `O=C1O[C@H]([C@@H](O)CO)C(O)=C1O`, for which the Potency result in test [1], in [3], in test [5] and in [6] was “inactive” each time. The call in [2], in test [4], in test [7], in test [8] and in test [9] was inactive.

As to `Cc1cc2nc3c(=O)[nH]c(=O)nc-3n(C[C@H](O)[C@H](O)[C@H](O)CO)c2cc1C`, the Potency entry in [1], in [5] and in [6] was “inactive” throughout. For the same molecule, the Potency in [3] is 39.8 µM (active). For the same molecule, the molecule was classed as inactive in test [4], in [7], in test [8] and in test [9].

For the molecule `NC(N)=NCCC[C@H](N)C(=O)O`, the result in [10] was inactive.

Regarding `COc1ccccc1O`, the Potency result in test [1], in test [3], in [5] and in test [6] was “inactive” each time. The call in test [2], in test [4], in test [7], in test [8] and in test [9] was inactive.

Turning to `C[C@]12C[C@H](O)[C@H]3[C@@H](CCC4=CC(=O)CC[C@@]43C)[C@@H]1CC[C@@H]2C(=O)CO`, the Potency entry in [1], in test [3], in test [5] and in test [6] was “inactive” throughout. Moreover, the result in [10], in [2], in [4], in [7], in [8] and in [9] was inactive.

As for `O=C1c2c(O)cccc2Cc2cccc(O)c21`, the Potency result in test [1], in test [3], in test [5] and in test [6] was “inactive” in each case. Besides, the outcome in test [2], in test [4], in test [7] and in test [8] was inactive.

In the case of `CCCCCCCCCCCCOS(=O)(=O)O`, the Potency result in test [1], in test [3], in test [5] and in test [6] was “inactive” throughout. Besides, the molecule was called inactive in [2], in test [4], in test [7], in test [8] and in test [9].

On to `Cc1c(O)cccc1C(=O)N[C@@H](CSc1ccccc1)[C@H](O)CN1C[C@H]2CCCC[C@H]2C[C@H]1C(=O)NC(C)(C)C`, for which the Potency in test [1] is 50.1 µM (active); in test [3], 50.1 µM (active); in test [5] it was 39.8 µM (active); in [6], 39.8 µM (active).

For `[Cl][In]([Cl])[Cl]`, the Potency entry in [1], in [3], in test [5] and in test [6] was “inactive” each time. Moreover, the call in test [2], in [4], in test [7], in test [8] and in [9] was inactive.

Turning to `Nc1ccc(S(=O)(=O)Nc2nccs2)cc1`, the Potency entry in test [1], in [3], in [5] and in test [6] was “inactive” in each case. For the same molecule, the outcome in test [2], in test [4], in test [7], in test [8] and in [9] was inactive.

Take `CN(C)CCC=C1c2ccccc2CCc2ccccc21`: the Potency result in [1] and in test [5] was “inactive” in each case. The outcome in test [10], in test [2], in test [4] and in test [7] was inactive.

For the molecule `NC(=O)c1ncn([C@@H]2O[C@H](CO)[C@@H](O)[C@H]2O)n1`, the Potency entry in test [1], in test [3] and in [5] was “inactive” each time. Moreover, the molecule was classed as inactive in test [10], in test [2], in [4], in [7], in test [8] and in test [9].

Consider `CC1(C)[C@@H]2CC[C@@]1(C)C(=O)C2`, for which the Potency entry in test [1], in test [3], in [5] and in test [6] was “inactive” throughout. Also, the molecule was classed as inactive in test [2], in test [4], in test [7] and in test [8].

Take `Oc1cccc(O)c1`: the Potency result in [1], in test [3], in [5] and in test [6] was “inactive” in each case. Also, the molecule was called inactive in test [2], in [4], in test [7] and in [9].

Turning to `CC12CCC(CC1)C(C)(C)O2`, the Potency entry in [1], in test [3], in test [5] and in test [6] was “inactive” throughout. Also, the molecule was classed as inactive in test [2], in [4], in test [7] and in [9].

In the case of `Cc1cc(CC(=O)O)n(C)c1C(=O)c1ccc(Cl)cc1`, the Potency entry in [1], in test [3], in test [5] and in test [6] was “inactive” in each case. The result in test [2], in test [4], in test [7], in test [8] and in test [9] was inactive.

Take `NC(=O)N/N=C/c1ccc([N+](=O)[O-])o1`: the Potency entry in [1] and in test [3] was “inactive” throughout. For the same molecule, the result in test [2], in test [4], in [8] and in test [9] was inactive.

For `NCCNCCNCCN`, the Potency entry in test [1], in test [3], in [5] and in [6] was “inactive” in each case. The outcome in test [2], in test [4], in test [7], in [8] and in test [9] was inactive.
